Results taken from PubChem BioAssay (NCATS).
Results filed as inconclusive are left out. Calls of active or inactive are those of the source. Calls come from the whole dose curve; as a rule, active = well fitted inhibition curve with a large enough effect; inconclusive = small, poorly fitted or top-dose-only effect; inactive = flat fitted curve, though single readings scatter. Peptide text beside a SMILES is read from it.

How the values were obtained:
Assay in all cases: qHTS profiling for inhibitors of Plasmodium falciparum proliferation (AID 504749); note: nearly all actives have a fitted effect of over 60% in size
Details in all cases: P. falciparum in erythrocytes, SYBR Green DNA, 72 h; series mostly up to 28.7 µM
7G8 = tested on: 7G8
Summary of the method: (§1)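 Infected RBCs, 0.3% parasitemia/2.5% Hct final; cpd 72 h, 37 C, 5% CO2; lysis buffer with saponin/triton/SYBR Green I, o/n RT dark; FI 485/535; norm. to artemisinin (0.29 uM) and DMSO.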

AA1029 = tested on: AA1029
Summary of the method: as §1

C2A = tested on: C2A
Summary of the method: as §1

CP192 = tested on: CP192
Summary of the method: as §1

CP194 = tested on: CP194
Summary of the method: as §1

CP203 = tested on: CP203
Summary of the method: as §1

CP217 = tested on: CP217
Summary of the method: as §1

CP237 = tested on: CP237
Summary of the method: as §1

CP266 = tested on: CP266
Summary of the method: as §1

CP268 = tested on: CP268
Summary of the method: as §1

CP269 = tested on: CP269
Summary of the method: as §1

CP291 = tested on: CP291
Summary of the method: as §1

CP315 = tested on: CP315
Summary of the method: as §1

CP329 = tested on: CP329
Summary of the method: as §1

DIV30 = tested on: DIV30
Summary of the method: as §1

HB3 = tested on: HB3
Summary of the method: as §1

JCK = tested on: JCK
Summary of the method: as §1

P94_40 = tested on: P94_40
Summary of the method: as §1

PC26 = tested on: PC26
Summary of the method: as §1

TAB109 = tested on: TAB109
Summary of the method: as §1

Measured: Potency
Potency is the fitted concentration of half-maximal effect.

CC(=O)OCC1=C(C(=O)O)N2C(=O)C(NC(=O)Cc3ccccc3)C2SC1 (stereo not given)
inactive: all assays above

COc1ccc(-c2nc3ccc(C4=C(C)CC(=O)NN4)cc3[nH]2)cc1
active: 7G8 8.91 µM
inactive: AA1029 | CP192 | CP217 | CP266 | CP291 | CP315 | CP329 | HB3 | JCK | P94_40

CC(C)C(NC(=O)C(CC(=O)O)NC(=O)C(CCCCN)NC(=O)C(N)CCCN=C(N)N)C(=O)NC(Cc1ccc(O)cc1)C(=O)O (stereo not given) (H-RKDVY-OH; configuration not given here)
inactive: all assays above

CCC(Oc1ccccc1)C(=O)NC1C(=O)N2C1SC(C)(C)C2C(=O)O (stereo not given)
not listed: CP192
inactive: all other assays above

CC(=O)OCC(=O)[C@@]1(O)CCC2C3CCC4=CC(=O)CC[C@]4(C)C3=CC[C@@]21C (stereo not given in full)
inactive: all assays above

CC(C)C[C@H](NC(=O)[C@@H](Cc1c[nH]c2ccccc12)NC(=O)[C@@H](Cc1ccc(O)cc1)NC(=O)[C@@H](CO)NC(=O)[C@@H](Cc1c[nH]c2ccccc12)NC(=O)C(Cc1cnc[nH]1)NC(=O)C1CCC(=O)N1)C(=O)N[C@@H](CCCN=C(N)N)C(=O)N1CCC[C@@H]1C(=O)NCC(N)=O (stereo not given in full)
inactive: all assays above
